Results on 13 compounds are retold here after PubChem BioAssay (Tox21).

A short description of test [1]: qHTS assay for small molecules that induce genotoxicity in human embryonic kidney cells expressing luciferase-tagged ATAD5 (AID 651632). Further: nearly all actives have a fitted effect of over 15% in size. In short, it runs like this:
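ATAD5-luc HEK293T, 2,000 cells/well; cpd or DMSO pin-transferred; 16 hr, 37C/5% CO2; Amplite 30 min RT; luminescence.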
On the technique in general: In qHTS, concentration-response curves come from the screen itself.

A short description of test [2]: qHTS assay for small molecule agonists of the p53 signaling pathway - cell viability (AID 651633; calls by dose curve; further: nearly all actives have a fitted effect of over 30% in size; further: potency means the concentration at half of the fitted maximal effect). The method, boiled down:
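p53RE-bla cells, seeded at 4,000 per well and rested 5 h at 37 C/5% CO2, received compounds in DMSO for 16 h at 37 C. CellTiter-Glo was then added, and luminescence was read after 30 min at room temperature to gauge cytotoxicity.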

Test [3] in a line: qHTS assay for small molecules that induce genotoxicity in human embryonic kidney cells expressing luciferase-tagged ATAD5 - cell viability (AID 651634; calls by dose curve; further: nearly all actives have a fitted effect of over 25% in size; further: potency means the concentration at half of the fitted maximal effect). The method, boiled down:
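Fluorescence from CellTiter-Fluor, reporting protease activity within live cells, served as the viability read-out. HEK293T cells carrying luciferase-tagged ATAD5 had been treated with compound for 15.5 hr at 37C.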

Test [4] in a line: qHTS assay for small molecule disruptors of the mitochondrial membrane potential - cell viability (AID 720634; calls by dose curve; further: nearly all actives have a fitted effect of over 20% in size; further: potency means the concentration at half of the fitted maximal effect). In short, it runs like this:
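Cells: HepG2, 2,000/well, attached overnight. Compound 1 hr, 37 C/5% CO2. +m-MPI dye, +CellTiter-Glo 30 min RT. Readout: luminescence (ATP).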

The nature of test [5]: qHTS assay for small molecule disruptors of the mitochondrial membrane potential (AID 720635). The method, boiled down:
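HepG2 cells (2,000/well) attached overnight at 37C, then took compound for 1 hr at 37C, 5% CO2. Mito-MPS dye was added for 30 min; fluorescence was read at 490/535 nm (monomers) and 540/590 nm (aggregates).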

A short description of test [6]: qHTS assay to test for compound auto fluorescence at 535 nm (green) in HepG2 cells (AID 720675).
Test [7] can be described thus: qHTS assay to test for compound auto fluorescence at 460 nm (blue) in HEK293 cells (AID 720678). The method, boiled down:
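HEK293, 2,000 cells/well, 10% dialyzed FBS; attach 4-5 hr 37C; pin compound or DMSO; o/n 37C/5% CO2; fluorescence 405/460 nm; triamterene-equivalent units.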

Test [8] can be described thus: qHTS assay to test for compound auto fluorescence at 590 nm (red) in HEK293 cells (AID 720679). In short, it runs like this: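 Intensity at 540nm excitation and 590nm emission is reported as Rose Bengal sodium-equivalent autofluorescence. Measurements followed overnight exposure (37C, 5% CO2) of HEK293 cells, 2,000 per well, to 23 nL compound.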
A short description of test [9]: qHTS assay to test for compound auto fluorescence at 535 nm (green) in HEK293 cells (AID 720680).
A short description of test [10]: qHTS assay to test for compound auto fluorescence at 460 nm (blue) in HEK293 cell free culture (AID 720681). The method, boiled down: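 Test compounds were pinned into cell-free culture medium (DMEM with 10% FBS) and fluorescence was read directly at Ex/Em 405/460 nm. Signals were expressed as fluorescence equivalents of triamterene, with DMSO vehicle as control.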

Test [11] in a line: qHTS assay to test for compound auto fluorescence at 535 nm (green) in HEK293 cell free culture (AID 720682). The method, boiled down:
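Cell-free medium (DMEM, 10% FBS) receives compound or DMSO by pintool. Plate read directly at Ex 485/Em 535 nm. Signal converted to fluorescein equivalency.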

The nature of test [12]: qHTS assay to test for compound auto fluorescence at 590 nm (red) in HepG2 cell free culture (AID 720684). In short, it runs like this: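 Measured in medium alone (MEM containing 10% FBS) following pintool addition of compound; emission at 590 nm with 540 nm excitation, referenced to Rose Bengal sodium.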
Test [13] can be described thus: qHTS assay to test for compound auto fluorescence at 460 nm (blue) in HepG2 cell free culture (AID 720685). The method, boiled down:
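Compound (23 nL) or DMSO pinned into cell-free MEM with 10% FBS; blue fluorescence read at 405/460 nm excitation/emission, expressed as auto-fluorescence equivalency to triamterene.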

Test [14] is described as follows: qHTS assay to test for compound auto fluorescence at 535 nm (green) in HepG2 cell free culture (AID 720686).
Test [15] in a line: qHTS assay to test for compound auto fluorescence at 460 nm (blue) in HepG2 cells (AID 720687). In short, it runs like this: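 Cells (2,000/well in MEM with 10% FBS) attached overnight at 37 C, then were exposed to compound or DMSO for 1 hr at 37 C, 5% CO2. Fluorescence read at Ex/Em 405/460 nm, expressed as triamterene-equivalent signal.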
Test [16] concerns the target Glucocorticoid receptor (Homo sapiens) (UniProt P04150). The test can be described thus: qHTS assay to identify small molecule agonists of the glucocorticoid receptor (GR) signaling pathway (AID 720691; active means well fitted activation curve with a large enough effect in the signal ratio in the repeat runs, not every such curve was filed as active; the % refers to the signal ratio). In short, it runs like this:
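Fluorescence intensity from LiveBLAzer B/G FRET substrate (2 h, room temperature) reports beta-lactamase expression driven by the glucocorticoid response element in GR-bla HeLa cells after 18 h compound exposure at 37 C.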

Test [17] shares this target. The test can be described thus: qHTS assay to identify small molecule antagonists of the glucocorticoid receptor (GR) signaling pathway (AID 720692; active means well fitted inhibition curve with a large enough effect in the signal ratio in the repeat runs, not every such curve was filed as active; the % refers to the signal ratio). In short, it runs like this: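 HeLa GR-bla cells; cmpd + dex 5 nM final, 18 h 37 C; LiveBLAzer B/G FRET substrate 2 h RT; fluorescence intensity read. Antagonist mode, qHTS.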
Test [18] can be described thus: qHTS assay to test for compound auto fluorescence at 590 nm (red) in HepG2 cells (AID 720674). In short, it runs like this: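 Compound auto-fluorescence is scored relative to Rose Bengal sodium, measured at 540/590 nm in live HepG2 cultures after 1 hr compound contact (37 C, 5% CO2).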
A short description of test [19]: qHTS assay to test for compound auto fluorescence at 590 nm (red) in HEK293 cell free culture (AID 720683). In short, it runs like this: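 Tox21 10K library compounds were pinned into cell-free DMEM with 10% FBS and fluorescence was read at excitation 540 nm. Activity is expressed as Rose Bengal sodium equivalency.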

“And” between values parts separate entries of the source, which are not always exact repeats. Equal values may be shown once. Records with an inconclusive call do not appear. A structure can be active in one record and inactive in another. The source made the active and inactive calls. Unless noted, the call rests on the fitted dose curve; in most records, active means well fitted curve in the direction sought with a large enough effect in the repeat runs; inconclusive means weak or mixed curves; inactive means no such curve, though single readings can be large; an effect the other way counts as inactive or inconclusive.
On the % scale 0 is the no-effect control and ±100 the full control effect.

Glucocorticoid receptor (Homo sapiens), sequence (P04150 whole entry, looked up): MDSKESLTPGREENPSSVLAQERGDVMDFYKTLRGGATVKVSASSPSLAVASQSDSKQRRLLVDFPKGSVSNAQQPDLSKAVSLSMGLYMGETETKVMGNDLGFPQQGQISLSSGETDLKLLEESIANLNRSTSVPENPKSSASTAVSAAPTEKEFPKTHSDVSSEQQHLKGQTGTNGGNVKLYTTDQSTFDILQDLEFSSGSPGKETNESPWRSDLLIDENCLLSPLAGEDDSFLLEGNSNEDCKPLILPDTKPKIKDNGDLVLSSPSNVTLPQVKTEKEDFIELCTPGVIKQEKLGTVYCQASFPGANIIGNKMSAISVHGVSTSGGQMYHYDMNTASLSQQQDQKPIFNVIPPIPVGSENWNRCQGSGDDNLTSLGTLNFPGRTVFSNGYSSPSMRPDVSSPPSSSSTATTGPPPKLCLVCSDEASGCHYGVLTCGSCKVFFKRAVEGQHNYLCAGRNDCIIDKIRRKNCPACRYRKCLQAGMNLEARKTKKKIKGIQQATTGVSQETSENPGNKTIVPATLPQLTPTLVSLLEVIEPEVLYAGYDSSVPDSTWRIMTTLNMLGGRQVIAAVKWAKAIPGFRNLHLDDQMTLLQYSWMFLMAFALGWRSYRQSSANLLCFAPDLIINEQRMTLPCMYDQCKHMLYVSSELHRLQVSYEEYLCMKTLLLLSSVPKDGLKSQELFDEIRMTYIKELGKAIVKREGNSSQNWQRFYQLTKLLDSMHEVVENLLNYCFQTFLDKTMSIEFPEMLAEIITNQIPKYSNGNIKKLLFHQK

For the compound `CCc1cnc(C2=NC(C)(C(C)C)C(=O)N2)c(C(=O)O)c1` (stereo not given), the Potency entry in test [1], in test [2], in [3], in [4], in [5] and in test [16] was “inactive” each time. Moreover, in test [17], the Potency result is “inactive”. For the same compound, the compound was classed as inactive in [6], in test [7], in test [8], in [9], in [10] and in test [11]. Further, the compound was called inactive in test [12], in test [13], in [14] and in [15].

In the case of `CCOC(=O)c1cncn1C(C)c1ccccc1` (stereo not given), the Potency entry in [1], in [2], in [3] and in [4] was “inactive” each time. Moreover, the fluorescence, relative to Rose Bengal in test [18] is -0.315% [at 18.6 µM] (inactive). Further, the values for the fluorescence, % of fluorescein control in test [6] and in [14] were 0.021% [at 18.6 µM] (inactive) and 0.0291% [at 18.6 µM] (inactive), respectively. Besides, the fluorescence, % of triamterene in test [7] is -0.152% [at 18.6 µM] (inactive). Besides, the fluorescence, % of fluorescent control in test [8] is 0.134% [at 18.6 µM] (inactive); in test [10], -0.0565% [at 18.6 µM] (inactive); in [13], -0.0673% [at 18.6 µM] (inactive); in test [15], 0.278% [at 18.6 µM] (inactive). Moreover, in [9], the fluorescence, % of fluorescein is -0.183% [at 18.6 µM] (inactive). For the same compound, the activity change in test [11] was -0.219% [at 18.6 µM] (inactive). In test [12], the fluorescence, % of Rose Bengal was 0.117% [at 18.6 µM] (inactive).

Turning to `CCCCC(CC)CO[N+](=O)[O-]` (stereo not given), the Potency entry in test [1], in [2], in test [3], in [4], in test [16] and in test [17] was “inactive” in each case. Further, the result in test [18], in [6], in test [7], in test [8], in test [9] and in test [10] was inactive. Moreover, the call in [11], in test [19], in test [13], in test [14] and in test [15] was inactive.

Consider `Clc1ccc2ccccc2c1`, for which the Potency entry in test [1], in test [2], in [3], in [4], in test [16] and in test [17] was “inactive” in each case. In addition, the compound was called inactive in test [18], in [6], in [8], in test [9], in [10] and in test [11]. Also, the call in [12], in test [13], in [14] and in [15] was inactive.

In the case of `CCC(C)(C)c1ccc(O)c(C(C)(C)CC)c1`, the Potency result in test [1] was “inactive”. Also, the Potency was 21.4 µM (active) and 27.3 µM (active) in test [2]; 53.9 µM (active) in test [3]; 6.04 µM (active) in test [4]. In addition, the compound was classed as inactive in test [18], in test [6], in [8], in test [9], in [10] and in [11]. The call in test [19], in [12], in [13], in test [14] and in test [15] was inactive.

Regarding `CC(Oc1cc(Cl)c(Cl)cc1Cl)C(=O)O` (stereo not given), the Potency result in test [1], in [2], in test [3], in [4], in [16] and in [17] was “inactive” each time. Besides, the outcome in test [18], in [6], in test [7], in test [8], in test [9] and in test [10] was inactive. Further, the compound was classed as inactive in test [11], in [12], in test [13], in [14] and in test [15].

Turning to `CCCCOC(=O)CCC(=O)OCCCC`, the Potency entry in test [1], in [2], in [3] and in [4] was “inactive” in each case. In addition, the compound was called inactive in test [18], in [6], in [7], in test [8], in test [9] and in test [10]. In addition, the result in [11], in test [13], in test [14] and in [15] was inactive.

With `CC(C)c1ccc(NC(=O)N(C)C)cc1`, the Potency entry in test [1], in test [2], in [3], in [4], in test [16] and in [17] was “inactive” in each case. For the same compound, the outcome in test [18], in [6], in test [7], in [8], in [9] and in test [10] was inactive. Further, the compound was called inactive in [11], in test [19], in test [12], in test [13], in [14] and in test [15].

In the case of `CN(C)C(=O)Nc1cccc(OC(=O)NC(C)(C)C)c1`, the Potency result in test [1], in [2], in test [3], in [4], in [16] and in test [17] was “inactive” throughout. Further, the result in test [18], in test [6], in [7], in [8], in test [9] and in [10] was inactive. Also, the outcome in [11], in test [19], in test [12], in test [13], in test [14] and in [15] was inactive.

Take `CCCCCCCCCCCC[N+](C)(C)CCOc1ccccc1`: the Potency entry in test [1] was “inactive”. Besides, the Potency in [2] is 29.8 µM (active) and 21.7 µM (active); in test [3] it was 29.8 µM (active) and 61.1 µM (active); in test [4], “inactive and 68.6 µM (active)”. Moreover, the call in test [18], in test [6], in [7], in test [8], in test [9] and in test [10] was inactive. The compound was classed as inactive in test [11], in test [19], in test [13], in [14] and in test [15].

Regarding `CCCC[N+]1(C)[C@@H]2CC(OC(=O)[C@H](CO)c3ccccc3)C[C@H]1[C@@H]1O[C@@H]12` (stereo not given in full), the Potency result in [1], in [2], in test [3], in [4], in [5] and in [17] was “inactive” each time. Besides, the outcome in test [6], in test [7], in [8], in test [9], in test [10] and in test [11] was inactive. For the same compound, the call in [19], in [12], in test [13], in [14] and in [15] was inactive.

For the compound `CCN(C(C)=O)c1cccc(-c2ccnc3c(C#N)cnn23)c1`, the Potency entry in test [1], in test [2], in [3] and in test [4] was “inactive” in each case. The compound was called inactive in [18], in [6], in test [8], in [9], in test [10] and in test [11]. Moreover, the call in test [19], in [12], in [13], in test [14] and in [15] was inactive.

Consider `Nc1cc(Cl)cc(C(=O)O)c1Cl`, for which the Potency result in [1], in test [2], in [3], in test [4] and in test [5] was “inactive” in each case. In addition, the compound was classed as inactive in test [18], in test [6], in [7], in test [8], in test [9] and in test [10]. The compound was classed as inactive in [11], in test [19], in [13], in test [14] and in test [15].
